High-throughput results as filed in PubChem.
B2AR arrestin: qHTS assay of beta-arrestin-biased ligands of beta2-adrenergic receptor; Potency, µM (highest dose often 46.1 µM), inactives show top-dose activation, actives largely listed as activators; AID 492947, 2010; Beta-2 adrenergic receptor (Homo sapiens), P07550; beta-arrestin recruitment to beta2AR, cell-based reporter; hit rate 0.02% among 330,000;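 further: potency means the concentration at half of the fitted maximal effect; 0% = DMSO controls and full agonism = EC100 isoproterenol or metaproterenol; nearly all actives have a fitted effect of over 65% in size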
Target sequence (P07550 whole entry, looked up): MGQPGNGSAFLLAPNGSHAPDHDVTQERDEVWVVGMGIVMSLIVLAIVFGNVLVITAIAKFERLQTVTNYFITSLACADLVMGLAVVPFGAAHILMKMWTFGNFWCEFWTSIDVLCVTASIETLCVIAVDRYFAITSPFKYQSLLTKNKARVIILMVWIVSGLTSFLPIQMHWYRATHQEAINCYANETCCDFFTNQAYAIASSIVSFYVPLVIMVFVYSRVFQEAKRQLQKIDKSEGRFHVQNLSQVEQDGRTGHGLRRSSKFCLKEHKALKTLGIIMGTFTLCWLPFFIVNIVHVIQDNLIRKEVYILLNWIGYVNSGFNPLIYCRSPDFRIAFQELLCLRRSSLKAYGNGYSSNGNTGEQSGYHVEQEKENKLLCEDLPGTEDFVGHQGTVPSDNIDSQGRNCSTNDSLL
ClpP mod: qHTS Assay for Activators of ClpP; ATP-dependent Clp protease proteolytic subunit (Bacillus subtilis (strain 168)), P80244; purified B. subtilis ClpP, FRET peptide cleavage, 20 min; Potency, µM (top dose mostly 57.5 µM), inactives show top-dose activity change, negative = active; hit rate 1.9% among 340,000; AID 651965, 2013; active means well fitted falling curve with a large enough effect; inconclusive means small, poorly fitted or top-dose-only effect; inactive means no such curve, though single readings can be large or run the other way; further: potency means the concentration at half of the fitted maximal effect; the source files actives as falling curves though it sought activators and does not explain the sign; nearly all actives have a fitted effect of over 65% in size
Target sequence (P80244 whole entry, looked up): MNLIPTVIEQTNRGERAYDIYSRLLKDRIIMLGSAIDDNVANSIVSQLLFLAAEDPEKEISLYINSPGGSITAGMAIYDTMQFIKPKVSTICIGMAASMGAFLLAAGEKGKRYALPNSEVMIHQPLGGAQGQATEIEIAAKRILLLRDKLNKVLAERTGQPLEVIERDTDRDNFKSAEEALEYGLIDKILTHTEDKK
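Purified B. subtilis ClpP, 10 microg/mL final in Tris/HCl pH8 with KCl, BSA, glycerol and Tween-20, cleaved an Abz/nitrotyrosine-quenched decapeptide. Fluorescence (ex 320, em 430) was read at 0 and 20 min at room temperature. Delta was normalized to 5.8 microM ADEP and DMSO/no-enzyme controls.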
Mito fusion act: qHTS Assay for Small Molecule Inhibitors of Mitochondrial Division or Activators of Mitochondrial Fusion; hit rate 0.23% among 320,000; AID 485298, 2010; S. cerevisiae fusion-defective mutant growth rescue, CellTiterGlo 48 h; Potency, µM (series often up to 46.1 µM), inactives show at the highest dose growth rescue (activation), most hits filed as activators; further: potency means the concentration at half of the fitted maximal effect; % of control where 0% means no effect; nearly all actives have a fitted effect of over 45% in size
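S. cerevisiae fusion-defective temperature-sensitive mutants (e.g. fzo1-1, mgm1-5) grown 48 h at 37C in YPEG (ethanol/glycerol non-fermentable) medium with 23 nl compound per well; growth rescue read as CellTiterGlo luminescence.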
Giardia killer: Small Molecules that selectively kill Giardia lamblia: qHTS | Giardia lamblia trophozoite viability | activity change, % at 7.66 µM, hits read low | hit rate 0.15% among 340,000 | AID 540267, 2011; in the data active means activity change below about -80%; inconclusive means between about -30% and that limit;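 further: parasites exposed to compound for two days anaerobically before the ATP read; on the % scale 0 is the no-effect control and ±100 the full control effect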
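Trophozoites 100 cells/well + cpd; 48 hrs, 37 deg C, anaerobic. ATPLite 1-Step added, 15-30 min RT, luminescence read (ATP-based viability).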
p53 reactivation: qHTS assay for re-activators of p53 using a Luc reporter; Potency, µM (top dose mostly 92.2 µM), for inactives: at the highest dose activity change, positive = activation, usual class: activators; AID 504706, 2011; H1299 p53-A138V BP100-luciferase reporter, luminescence, 24 h; hit rate 0.063% among 320,000; further: potency means the concentration at half of the fitted maximal effect; % of control where 0% means no effect; nearly all actives have a fitted effect of over 45% in size
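p53-null H1299 cells stably carrying temperature-sensitive p53-A138V and a BP100-luciferase reporter were pinned with compounds (4-point, 1:5 series) and held 24 hrs at 37 deg C. Luminescence was read 10 min after detection reagent.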
uPA surface inh: qHTS for Inhibitors of Cell Surface uPA Generation. Potency, µM (highest dose often 38.3 µM), inactives show at the highest dose activity change, negative = inhibition, actives largely listed as inhibitors. hit rate 0.31% among 330,000. cell surface uPA generation assay, qHTS; active means well fitted inhibition curve with a large enough effect; inconclusive means small, poorly fitted or top-dose-only effect; inactive means no such curve, though single readings can be large or run the other way; tested in mouse RAW 264.7 cells; further: potency means the concentration at half of the fitted maximal effect; on the % scale 0 is the no-effect control and ±100 the full control effect; nearly all actives have a fitted effect of over 55% in size
Starred values were filed as active, the others as inactive; u = inconclusive; x = not tested or not shown; ! = repeats disagree. Only some compounds are listed: those with a hit (about 2.1% of all), similar ones and a draw of the others. Unless noted, the call rests on the fitted dose curve; in most records, active means well fitted curve in the direction sought with a large enough effect; inconclusive means small, poorly fitted or top-dose-only effect, or another doubt; inactive means no such curve, though single readings can be large; an effect the other way counts as inactive or inconclusive.

SMILES	B2AR arrestin	ClpP mod	Mito fusion act	Giardia killer	p53 reactivation	uPA surface inh
CN(C)c1nc2c(Br)c(Br)c(Br)c(Br)c2[nH]1	x	x	4.1µM*	x	x	x
Cc1c(C(=O)Nc2cccc(F)c2)oc2c1-c1nn(Cc3c(F)cccc3Cl)cc1CC2	x	-6%	x	x	x	x
C=C1C=C(C(F)F)n2ncc(C(=O)NCc3ccc(F)cc3)c2N1	x	-3%	x	x	x	x
COc1ccc(-n2c(/C=C/c3cccc(C(F)(F)F)c3)nc3ccccc3c2=O)cc1Cl	x	0%	x	x	x	x
COc1c(C)oc2cc(O)ccc2c1=O	-1%	18µM*	6%	-2	-4%	1%
COc1ccc(N2CCN(C(=O)CSc3nnc4n3C(C)(C)Cc3ccccc3-4)CC2)cc1	u	0%	-1%	2	-16%	x
Cc1ccc2c(c1)COc1c3ccc(C(=O)N[C@@H](CO)C(C)C)cc3nn1-2	3%	4%	-2%	-14	7%	u
CCOC(=O)N/N=C1\CCc2ccccc21	1%	32µM*	0%	5	u	8%
CCOC(=O)c1[nH]c2ccc(OC)cc2c1NC(=O)C(C)N1CCSCC1 (configuration not stated)	0%	x	14%	x	-1%	x
COc1ccc(Nc2nc(N3CCN(S(C)(=O)=O)CC3)nc3ccccc23)c(OC)c1	0%	x	7%	-5	7%	0%
Cc1ccccc1CN1CCCN(CC(=O)Nc2ccc3c(c2)OCCO3)S1(=O)=O	x	1%	x	x	x	x
Cc1ccc(C)c(Nc2nc3c(S(=O)(=O)c4ccc(C(C)C)cc4)nnn3c3ccsc23)c1	x	35µM*	x	x	x	x
O=C(N/N=C/c1cn(-c2cccs2)nc1-c1ccccc1)c1ccccc1Cl	0%	22µM*	18µM*	-6	u	-11%
COc1ccc(C(O)c2ncc(-c3cccc4ccccc34)[nH]2)cc1F (configuration not stated)	x	5%	x	x	x	x
COC(=O)c1c(NC(=O)c2c(C)noc2C)sc2c1CCCCCC2	0%	x	-5%	x	26%	x
COc1ccc(-c2cc3nc(C)c(CCC(=O)Nc4ccc(F)cc4F)c(C)n3n2)c(OC)c1	x	3%	x	x	x	x
Cc1ccc(CN2CCN(C3CCN(S(=O)(=O)N(C)C)CC3)C(=O)C2=O)cc1	x	-3%	x	x	x	x
Cc1ccc(NC(=O)c2c(C)oc3ccc(O)c(CN4CCCCCC4)c23)c(C)c1	x	0%	x	x	x	x
Cc1ccc(-c2nnc(-c3ccc4ccccc4c3)o2)cc1	x	14µM*	x	u	x	-6%
COc1cc(OC)c(NC(=O)CSc2nccn2C)cc1Cl	x	0%	x	x	x	x
O=C(c1ccccc1)N1N=C(c2ccccc2)CC1c1ccccc1[N+](=O)[O-] (configuration not stated)	-1%	25µM*	-2%	-5	0%	-3%
CC(=O)C1=C(c2ccccc2)N(C(C)=O)n2c(nnc2C2CCCCC2)S1	x	0%	x	x	x	x
O=C(c1ccc2c3n(nc2c1)-c1ccccc1CO3)N1CCCCC1	-1%	-9%	-108%	u	-11%	4.5µM*
CCCCNC(=O)Nc1nnc(-c2ccc(OCC)cc2)o1	0%	25µM*	-3%	-11	-7%	0%
Cc1cc(NC(=O)c2cc(Cl)ccc2Cl)ccc1-c1cc2ccccc2oc1=O	x	11µM*	x	x	x	x
SMILES	B2AR arrestin	ClpP mod	Mito fusion act	Giardia killer	p53 reactivation	uPA surface inh
N#Cc1cccc(C(=O)C(=O)N2CCN(c3ccccc3)CC2)c1	x	-1%	x	x	x	x
CC(C)(C)c1ccc2c(c1)OC(C(=O)N/N=C/c1ccc([N+](=O)[O-])o1)CO2 (configuration not stated)	-1%	x	-1%	-98*	1%	-7%
Cc1ccc(S(=O)(=O)N2CCN(C(=O)COC(=O)C3CCC3)CC2)c(C)c1	0%	25µM*	6%	13	1%	4%
CCCCCC(=O)Nc1ccc(N2CCOCC2)c(S(=O)(=O)Nc2ccc(OC)cc2)c1	0%	x	8%	-4	-6%	-3%
COc1cccc(-n2cnc3sc(-c4ccccc4)cc3c2=O)c1	x	-1%	x	-8	x	7%
Nc1nc2ccccc2n1CCOc1ccc(Br)cc1	0%	0%	-6%	-5	x	-11%
O=C(Nc1c(C(=O)c2ccccc2)oc2ccccc12)c1cc(=O)c2ccccc2o1	x	-2%	x	x	x	x
CC(CCc1ccc(O)cc1)NCCc1ccc(O)c(O)c1 (configuration not stated)	x	-1%	22%	6	x	7.9µM*
CCCCN(C)CCCNC(=O)c1cc(=O)[nH]c2ccc(S(=O)(=O)N3CCCCC3C)cc12 (configuration not stated)	0%	-9%	35µM*	12	2%	-1%
COc1cc(C(=O)N(Cc2cccnc2)Cc2cc3cc4c(cc3[nH]c2=O)OCCO4)cc(OC)c1OC	0%	28µM*	3%	12	-7%	x
c1ccc(Oc2nc3ccccc3n3cccc23)cc1	0%	28µM*	-2%	-16	1%	-4%
O=c1nc2n(-c3ccccc3F)c3ccccc3cc-2c(=O)[nH]1	x	4%	x	x	x	x
COc1ccc(-c2cc(C(F)(F)F)nc(SCCC(=O)N3CCOCC3)n2)cc1	0%	25µM*	1%	2	0%	8%
O=C(Cc1ccc([N+](=O)[O-])cc1)N/N=C/c1ccc([N+](=O)[O-])o1	0%	-1%	1%	-89*	0%	u
COc1ccccc1NC(=O)CSc1nc2n[nH]c(C)c2c(=N)n1-c1ccccc1Cl	0%	-10%	22µM*	-5	-2%	x
O=[N+]([O-])c1ccc(NNC(=S)Nc2ccc(F)cc2)cc1	-1%	-1%	3%	3	28µM*	-1%
O=C(NCCc1ccc(Cl)cc1)c1cnc2sc(N3CCOCC3)nn2c1=O	x	-14%	x	x	x	x
CC1(C)CC(=O)c2cc(OCC(=O)N3CCCCCC3)ccc2O1	0%	28µM*	-1%	-7	u	x
COc1ccc(N2C(=O)c3ccccc3NC2c2ccc(OC)c(COc3ccccn3)c2)cc1 (configuration not stated)	0%	25µM*!	-2%	-1	u	-1%
CCCOC(=O)C1=C(C)NC2=C(C(=O)CCC2)C1c1cccc(OC)c1OC (configuration not stated)	0%	25µM*	4%	-1	-2%	4%
Cc1nc2cc(NC(=O)N3CCN(c4ccccn4)CC3)ccc2o1	x	25µM*	-4%	4	x	7%
O=c1c2c(nc3cc(-c4cccc(Cl)c4)[nH]n13)CCC2	0%	28µM*	0%	-11	u	x
CCN(CC)CCCNC(=O)c1ccc2c(c1)sc1nc(-c3ccc(C)cc3)cn12	x	-27%	x	x	x	x
